Results published in PubChem BioAssay (NCI).
Compounds without any hit were thinned out: in the full panel of roughly 83,000, 20% have a hit.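 Method: cells in 96-well plates; compound added at one concentration; 48 h incubation; percent growth measured; values under 10 scored active.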 Values without a mark were called inactive. Active and inactive are the calls of the source.

Tested on: HL-60(TB) leukemia
Experiment: NCI-60 one-dose screen, 48 h (100 = growth as untreated, 0 = no growth, -100 = all killed)
Details: 10 µM unless noted

| Structure (SMILES) | growth |
| --- | --- |
| CC1(c2cc3cc(Cl)ccc3oc2=O)NC(=O)c2c(/C=C/C(=O)OC3CC4CCC3(C)C4(C)C)cccc2N1 (stereo not given) | 29% |
| CCCCCCCCc1ccc(C(=O)Nc2cccc(P(=O)(O)O)c2)cc1 | 101% |
| CC(=O)C[n+]1cccc2c3ccccc3ccc21 | 85% |
| CC(=O)NNc1ccc2nnc(-c3ccc(Br)cc3)n2n1 | 97.5% |
| COc1cccc(C(=O)CSc2nc(-c3ccc(OCc4ccccc4)c(OC)c3)c(C#N)c(=O)[nH]2)c1 | 97.2% |
| Cc1ccc(-c2nc(Nc3ccc(S(N)(=O)=O)cc3)c3ccccc3n2)cc1 | 24.9% |
| COc1cc(C2CC(c3ccccc3)=Nc3c(N)nc(N)nc3N2)ccc1Oc1nc(NCCO)nc(N2CCOCC2)n1 (stereo not given) | 93.5% |
| O=C(c1ccc(OCCN2CCOCC2)cc1)C1[C@H](c2ccc(Cl)cc2)[C@@H](c2ccccc2)NC12C(=O)Nc1ccc(Br)cc12 (stereo not given in full) | -28.5% (active) |
| O=c1[nH]c2ccccc2cc1CSc1nccc(-c2ccc3ccccc3c2)n1 | 50.7% |
| Cc1occc1C(=O)NN1C(=O)/C(=C/C=C/c2ccc([N+](=O)[O-])o2)SC1=S | 0.964% (active) |
| COc1ccc(CCN2C(=O)/C(=C/c3csc(C#N)n3)SC2=S)cc1OC | -18% (active) |
| O=C(/C=C/Nc1ccc2oc(=O)ccc2c1)c1cc2cc(Br)ccc2oc1=O | 131% |
| CN(C(=O)c1ccc(C(F)(F)F)cc1C(F)(F)F)c1sc2c(c1C#N)CCC(=O)C2 | 55.3% |
| O=C(NO)c1ccc(Cn2ccc3c(NCc4ccccc4)ncnc32)cc1 | -16% (active) |
| O=C(CN1C(=O)/C(=C/c2ccccc2F)SC1=S)N1CCOCC1 | 82.5% |
| NS(=O)(=O)c1ccc(NC(=O)CSc2ccc(-c3ccc(Cl)cc3)nn2)c(Br)c1 | 98% |
| CN(CCF)c1ccc(/C=C/C(=O)c2ccc(N)cc2O)cc1 | 58% |
| Cc1ccc(-c2cc(C(=O)N=Nc3c(O)[nH]c4ccc(F)cc34)c3ccccc3n2)cc1 | 88.4% |
| COC(=O)c1c(C(=O)OC)c2c3ccccc3c3ccccc3n2c1C(=O)C(F)(F)F | 107% |
| COc1cc(/C=N/NC(=O)c2ccc(OCc3nc4ccc(C)cc4[nH]3)cc2)cc(OC)c1OC | 33.5% |

| Structure (SMILES) | growth |
| --- | --- |
| S=C(NCCc1ccccc1)Nc1ccc(OCc2nc3ccc(Cl)cc3[nH]2)cc1 | 11.6% |
| COc1cc(NC(=O)C(C)C)ccc1C(=O)NC(=S)Nc1ccc(S(N)(=O)=O)cc1 | 92.5% |
| CCCCCCCCc1ccc(C(=O)Nc2cccc(O)c2)cc1 | 56.5% |
| COc1ccc2c3nc4cc(C)c(C)cc4nc3n(CCN(C)C)c2c1 | -45.3% (active) |
| O=C1NC(=NC2CCCCCC2)N/C1=C\c1ccc2ncoc2c1 | 30.1% |
| Cc1nn(-c2ccccc2)c2nc(C)n(C(=O)N/N=C/c3ccccc3)c(=O)c12 | 104% |
| COc1ccc(-c2nc3ccc(-c4nnc(SCc5ccccc5)o4)cc3[nH]2)cc1 | 16.3% |
| COc1ccc2oc(=O)c(-c3csc(N/N=C(\C)c4cc(OC)c(OC)c(OC)c4)n3)cc2c1 | 107% |
| CN(C)c1nc(NCCNS(=O)(=O)c2ccc(C(=O)/C=C/c3ccc(Cl)cc3)cc2)nc(Nc2ccc(F)cc2)n1 | -42.7% (active) |
| CN1C(=O)N(C)C2SC(N/N=C/c3cccs3)=NC21 (stereo not given) | -19.5% (active) |
| O=C(COc1ccc(/C=C2/C(=O)Nc3ccc(Cl)cc32)cc1)Nc1ccc(Br)cc1 | 10.3% |
| Cc1ccc(C(C)C)cc1Oc1cccc(-c2c(-c3ccc(C(F)(F)F)cc3)ncn2C2CCNCC2)n1 | -83.1% (active) |
| CCCCCCCCc1ccc(S(=O)(=O)Nc2ccc(CC)cc2C(=O)O)cc1 | 120% |
| Nc1cc(-c2c[nH]c3ccc(Cl)cc23)nc2cc(-c3c[nH]c4ccccc34)nn12 | -18.2% (active) |
| COc1cc2c3c(n(CCCN4CCC[C@@H]4CO)c(=O)c2cc1OC)-c1cc2c(cc1C3=O)OCO2 | -15.4% (active) |
| O=C(/C=C/c1ccc(O)c(O)c1)NC1CCOC1O (stereo not given) | 99.1% |
| Cc1ccc(-c2nc(C#N)c(S(=O)(=O)N3CCN(S(=O)(=O)c4ccccc4)CC3)o2)cc1 | -44.9% (active) |
| COc1c(F)ccc(C(=O)Nc2ccc3nc(NC(=O)C4CCCN(S(=O)(=O)c5ccc(C#N)cc5)C4)sc3c2)c1F (stereo not given) | 115% |
| CC(C)c1sc(NC(=O)c2cc(NC(=O)c3cc(NC(=O)c4cscn4)cn3C)cn2C)nc1C(=O)NCCCN(C)C | -22.6% (active) |
| COc1ccc(C2=NN(C(=O)[C@H]3[C@@H](c4ccco4)c4sc(=O)[nH]c4S[C@@H]3C)C(c3ccc4ccccc4c3)C2)cc1 (stereo not given in full) | 2.93% (active) |
